Compound activity deposited in PubChem BioAssay by National Center for Advancing Translational Sciences (NCATS).
Hits are enriched below; roughly 11% of the tested compounds scored in any of these assays.
L3MBTL1 inh = blocks human L3MBTL1; AID 485360; Potency, µM (highest dose often 57.1 µM), for inactives: at the highest dose activity, negative = inhibition, usual class: inhibitors; AlphaScreen L3MBTL1–H3K9me1 peptide binding; 230,000 compounds, 0.66% hits; Q9Y468; further: on the % scale 0 is the no-effect control and ±100 the full control effect; nearly all actives have a fitted effect of over 60% in size
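L3MBTL1 (50 nM) pre-complexed 30 min with biotinylated H3(1-15)K9me1 peptide (75 nM), then compounds added for 30 min at room temperature; AlphaScreen streptavidin donor/nickel chelate acceptor beads (10 ug/mL final) read after 30 min dark incubation.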
JMJD2A Tudor = inhibitors of human JMJD2A Tudor domain | AlphaScreen JMJD2A-Tudor / H3K4me3 peptide binding | AID 504339 | Potency, µM (doses to about 114 µM), without a hit: top-dose activity change, negative = inhibition, hits mostly inhibitors | 390,000 compounds, 4.4% hits; further: on the % scale 0 is the no-effect control and ±100 the full control effect; nearly all actives have a fitted effect of over 50% in size
HP1b binding inh = blocks HP1-beta chromodomain binding to methylated histone tails | P83916 | AID 540317 | AlphaScreen HP1-beta / biotin-H3K9me3 peptide binding | 390,000 compounds, 0.56% hits | Potency, µM (titrated, usually from 114 µM), for inactives: top-dose activity change, negative = inhibition, most hits filed as inhibitors; further: nearly all actives have a fitted effect of over 70% in size
Target sequence (P83916 whole entry, looked up): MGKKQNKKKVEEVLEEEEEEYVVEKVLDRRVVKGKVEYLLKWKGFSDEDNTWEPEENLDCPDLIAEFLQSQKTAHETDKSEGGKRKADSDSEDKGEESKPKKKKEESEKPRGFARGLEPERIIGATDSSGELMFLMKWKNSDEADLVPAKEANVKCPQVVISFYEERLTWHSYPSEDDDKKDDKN
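HP1-beta protein (50 nM final) preincubated 30 min at room temperature with biotinylated H3(1-18)K9me3 peptide (50 nM) in PBS pH 7.4, 0.01% Tween-20, then compound added for 30 min. AlphaScreen streptavidin donor/nickel chelate acceptor beads (10 ug/mL final), 30 min dark, luminescence read.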
BAZ2B inh = BAZ2B (human) inhibition; Q9UIF8; AlphaScreen BAZ2B-H3K14Ac peptide displacement; Potency, µM (series often up to 114 µM), for inactives: at the top dose activity change, negative = inhibition, actives largely listed as inhibitors; 360,000 compounds, 4.4% hits; further: on the % scale 0 is the no-effect control and ±100 the full control effect; nearly all actives have a fitted effect of over 60% in size
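Inhibition is scored as reduced AlphaScreen emission. The BAZ2B/b-H3(5-23)K14Ac complex (50 nM each) in PBS pH 7.4, 0.01% Tween-20 meets compound (up to 110 uM) for 30 min at RT before bead addition.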
G9a inh = G9a (human) methyltransferase inhibition; Q96KQ7; G9a H3K9 monomethylation, AlphaScreen, 2 h; Potency, µM (doses to about 102 µM), for inactives: at the highest dose activity, negative = inhibition, actives largely listed as inhibitors; 350,000 compounds, 8.8% hits; AID 504332; further: on the % scale 0 is the no-effect control and ±100 the full control effect; nearly all actives have a fitted effect of over 75% in size
Target sequence (Q96KQ7 913-1193 limits assumed): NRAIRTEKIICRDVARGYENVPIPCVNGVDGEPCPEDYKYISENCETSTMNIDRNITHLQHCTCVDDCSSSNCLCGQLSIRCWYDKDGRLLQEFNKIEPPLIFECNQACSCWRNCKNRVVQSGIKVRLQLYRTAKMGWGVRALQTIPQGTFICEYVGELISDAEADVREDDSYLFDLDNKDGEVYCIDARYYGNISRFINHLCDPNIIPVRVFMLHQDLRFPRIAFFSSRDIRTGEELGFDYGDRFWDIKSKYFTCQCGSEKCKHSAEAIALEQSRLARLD
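Quantitative HTS format: methyltransferase activity on a biotin-tagged H3K9 peptide is measured by AlphaScreen, using a rabbit anti-monomethyl-H3K9 antibody with streptavidin donor and anti-IgG acceptor beads. Final levels are 20 nM enzyme, 500 nM peptide, 20 uM SAM; 2 h RT.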
An asterisk follows results filed as active; [ ] = another dose, or the depositor's remark. The call rests on the fitted dose curve; in most records, active means well fitted inhibition curve with a large enough effect; inconclusive means small, poorly fitted or top-dose-only effect; inactive means no such curve, though single readings can be large or run the other way. Potency means the concentration at half of the fitted maximal effect.

How did O=C(/C=C/c1ccc(Br)o1)Nc1nnc(C2CC2)s1 do in these assays?
L3MBTL1 inh: -8%; BAZ2B inh: -25%; G9a inh: 56µM*

What do the screens show for `O=C(O)CCCCCNC(=O)Cn1nnc2ccccc2c1=O`?
L3MBTL1 inh: 8%; JMJD2A Tudor: -2%; HP1b binding inh: 23%; BAZ2B inh: 1%; G9a inh: 14%

How did CN(CC(=O)Nc1ccccc1N1CCOCC1)S(=O)(=O)c1ccc(F)cc1 do in these assays?
L3MBTL1 inh: 3%; JMJD2A Tudor: -5%; HP1b binding inh: 62%; BAZ2B inh: -9%; G9a inh: 1%[12.7 µM]

What do the screens show for `COc1ccc(NC(=O)CN(c2cccc(C)c2C)S(=O)(=O)c2ccccc2)cc1OC`?
JMJD2A Tudor: inconclusive; HP1b binding inh: -3%; BAZ2B inh: inconclusive; G9a inh: -45%[59 µM]

What do the screens show for `Cc1noc(C)c1C(=O)NNc1cc(Cl)ccc1Cl`?
L3MBTL1 inh: -5%; JMJD2A Tudor: -8%; HP1b binding inh: 1%; BAZ2B inh: -16%; G9a inh: 79µM*

Results for CNc1nc(-c2ccc3c(c2)CCN3C(=O)CC(C)(C)C)c(C)s1 ?
L3MBTL1 inh: -20%; JMJD2A Tudor: -33%; HP1b binding inh: -13%; BAZ2B inh: 10%; G9a inh: -1%

How did COc1cccc(C2C(C(=O)c3cccs3)=C(O)C(=O)N2CCN(C)C)c1OC (stereo not drawn) do in these assays?
L3MBTL1 inh: 0%; JMJD2A Tudor: inconclusive; HP1b binding inh: 0%; BAZ2B inh: 4%; G9a inh: -4%[59 µM]

What do the screens show for `Cc1cc(OC(C)C(=O)NCCCN2CCOCC2)c2c(C)cc(=O)oc2c1` (stereo not drawn)?
JMJD2A Tudor: -6%; HP1b binding inh: 79µM*; BAZ2B inh: 0%; G9a inh: 17%[0.0925 µM]

Results for Cc1[nH]n(-c2ccccc2)c(=S)c1C=Nc1cccc([N+](=O)[O-])c1 ?
L3MBTL1 inh: 1%; JMJD2A Tudor: 2.5µM*; HP1b binding inh: -72%; BAZ2B inh: 22µM*

What do the screens show for `CC(=O)Nc1ccc2nc(NC(=O)c3cccnc3)sc2c1`?
L3MBTL1 inh: 2%; JMJD2A Tudor: -11%; HP1b binding inh: 36%; BAZ2B inh: -23%; G9a inh: -33%

How did Cc1n[nH]c(=S)n(NC(=O)CC(=O)Nn2c(=S)[nH]nc(C)c2=O)c1=O do in these assays?
L3MBTL1 inh: inconclusive; JMJD2A Tudor: 79µM*; HP1b binding inh: 42%; BAZ2B inh: 40µM*; G9a inh: 0%

How did CC1(OC(=O)CCc2ccccc2)C(=O)C=C2C=C(c3ccc(C#N)cc3)N(C3CCCCC3)C=C2C1=O (stereo not drawn) do in these assays?
JMJD2A Tudor: inconclusive; HP1b binding inh: -8%; BAZ2B inh: inconclusive; G9a inh: -36%[59 µM]

What do the screens show for `CCc1ccc(C2NC(C(=O)O)CS2)cc1` (stereo not drawn)?
BAZ2B inh: inconclusive; G9a inh: 3.5µM*

Results for CN(C)CCN(C(=O)CCS(=O)(=O)c1ccccc1)c1nc2c(F)cccc2s1 ?
JMJD2A Tudor: -20%; HP1b binding inh: 42%; BAZ2B inh: -26%; G9a inh: 28µM*

How did CC(/C=C/c1ccco1)=N/NC(=O)OC(C)(C)C do in these assays?
L3MBTL1 inh: -3%; JMJD2A Tudor: -8%; HP1b binding inh: 23%; BAZ2B inh: -5%; G9a inh: 71µM*

What do the screens show for `O=C(CN(C(=O)CCC(=O)Nc1nccs1)c1cccc(C(F)(F)F)c1)NCC1CCCO1` (stereo not drawn)?
JMJD2A Tudor: 7%; HP1b binding inh: -11%; BAZ2B inh: -1%; G9a inh: 7%

Results for CN(C)CCN(C(=O)c1cccc(Cl)c1)c1nc2c(Cl)cccc2s1 ?
L3MBTL1 inh: 8%; JMJD2A Tudor: inconclusive; HP1b binding inh: -11%; BAZ2B inh: 2%; G9a inh: 45µM*

What do the screens show for `COc1ccc(-c2nc(N3CCN(S(=O)(=O)c4ccc(F)cc4)CC3)c3ccccc3n2)cc1`?
JMJD2A Tudor: -20%; HP1b binding inh: 37%

Results for COc1ccc(C2Nc3ccccc3C(=O)N2Cc2ccccn2)cc1COc1ccc(NC(C)=O)cc1 (stereo not drawn) ?
JMJD2A Tudor: 56µM*
